From PubChem BioAssay AID2685 (National Center for Advancing Translational Sciences (NCATS), 2010)
The campaign covered roughly 320,000 compounds. About 2,100 (0.66%) were called active. About 53% were inconclusive and are not listed. Calls follow the shape of the dose curve; as a rule, active = well fitted inhibition curve with a large enough effect in the signal ratio, with a control signal flat (not every such curve was filed as active); inconclusive = small, poorly fitted or top-dose-only effect, or effect the other way, or a change in a side signal; inactive = flat fitted curve, though single readings scatter; the % refers to the signal ratio. This excerpt belongs to a sample that is enriched for actives.

test: qHTS Assay for Lipid Storage Modulators in Drosophila S3 Cells; conditions: BODIPY lipid droplet fluorescence, 18-24 h, cells fed with added oleic acid; cell number change: measured here: cell count max response; series mostly up to 46.1 µM; lipid storage change, negative = inhibition: at the top concentration;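 as to cell number change: cells counted by Cell Tracker Red CMTPX staining in the red channel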; as to lipid storage change, negative = inhibition: % is scaled to controls: 0 for no effect and ±100 for the full control effect
How it was run: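 Laser-scanning cytometry quantifies lipid droplet accumulation (500–530 nm total intensity; droplet/cell object ratio) in oleic acid-fed (400 uM added) Drosophila S3 cells treated with a concentration series. 20 uM Triacsin C defined 100% inhibition.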
Potency is read from the fitted curve at half-maximal effect.

Structure (SMILES)	lipid storage change, negative = inhibition	cell number change [%]	Potency	outcome
CCc1cccc(NS(=O)(=O)c2ccc(-n3cccn3)cc2)c1	–	18.7	–	inactive
CN(Cc1ccccc1)c1nnc(N)s1	1.26% (inactive)	-2.39	–	–
O=C(Nc1cccc(C(F)(F)F)c1)c1cccnc1NCCO	–	17.5	9.2 µM (active)	–
COc1ccc(NC(=O)C2CCCCN2N)cc1OC (stereo not drawn)	-0.29% (inactive)	-2.19	–	–
O=C(NCCCn1ccnc1)C(=O)NCC1OCCN1S(=O)(=O)c1ccc(Br)cc1 (stereo not drawn)	5.76% (inactive)	-6.41	–	–
O=[N+]([O-])c1cccc(-c2nc(-c3ccccc3)c(-c3cccs3)[nH]2)c1	-10.9% (inactive)	-14.7	–	–
CCOC(=O)c1cccc(NC(=O)c2ccc(NC(=O)C3CCCO3)cc2)c1 (stereo not drawn)	–	-4.84	14.6 µM (active)	–
O=C1OCCC1Sc1nnc(-c2cccc(Br)c2)o1 (stereo not drawn)	–	-11.2	20.6 µM (active)	–
COc1ccc(N(CC(=O)NCc2ccccc2OC)S(=O)(=O)c2c(C)nn(C)c2C)cc1	22.2% [at 9.22 µM] (inactive)	–	–	–
N#Cc1c(C(F)(F)F)cc(-c2ccc(F)cc2)nc1SCC(=O)O	17% (inactive)	0.873	–	–
COC(=O)C1=C(C)NC(=O)/C1=C\c1ccc2c(c1)OCO2	-12% (inactive)	-20.5	–	–
CCN(CC)c1ccc(NC(=S)NC(=O)C2CCC2)cc1	–	-16.8	4.11 µM (active)	–
CN1CCN(C(c2ccccn2)c2cc(Cl)c3cccnc3c2O)CC1 (stereo not drawn)	–	–	–	inactive
O=C(N/N=C1\CCCCc2ccccc21)c1ccccn1	4.38% (inactive)	8.38	–	–
CS(=O)(=O)N1CCN(c2ccccc2NC(=O)c2ccc([N+](=O)[O-])o2)CC1	–	-11.1	–	inactive
O=C(COC(=O)C1CCC(=O)N1)Nc1ccc(Cl)cc1Cl (stereo not drawn)	-3.21% (inactive)	-17	–	–
CCOC(=O)C1=C(N)OC2=C(C(=O)CC(C)(C)C2)C1c1cccnc1 (stereo not drawn)	–	-4.63	–	inactive
N/C(=N\OC(=O)c1cc([N+](=O)[O-])ccc1Cl)c1cccnc1	-20.1% (inactive)	-8.86	–	–
O=C(CN1CCCCCC1)Nc1cccc(NC(=O)CN2CCCCCC2)c1	-3.29% (inactive)	-11.3	–	–
O=C1OCc2cc(-n3cccc3)ccc21	6.05% (inactive)	-1.52	–	–
CS(=O)(=O)c1ccc2sc(NC(=O)c3cc4ccccc4o3)nc2c1	-10.4% (inactive)	-15.1	–	–
Cc1ccc(S(=O)(=O)Nc2nnc(CC(C)(C)C)s2)cc1	-22.4% (inactive)	-2.43	–	–
COC(=O)C(C)N(C(=O)c1cccc(Cl)c1)c1c(C)cccc1C (stereo not drawn)	–	–	–	inactive
COc1cccc(C(=O)Nc2nc3ccccc3[nH]2)c1	-0.695% (inactive)	17.8	–	–
CCN(CC)C(=O)COC(=O)c1ccc(O)cc1	–	4.39	20.6 µM (active)	–
Cc1nc(Nc2ccccc2Br)c2nnn(Cc3ccccc3)c2n1	-10.6% (inactive)	8.19	–	–
CC(=O)Nc1ccc(C(=O)N/N=C/c2cccnc2)cc1	12.5% (inactive)	0.939	–	–
C/C(=N\NC(=O)CCc1ccc(S(=O)(=O)N2CCOCC2)cc1)c1ccccc1Cl	-11% (inactive)	15.6	–	–
